According to PubChem BioAssay (NCATS):
Records with an inconclusive call do not appear. A number with no mark means an inactive call. Calls of active or inactive are those of the source. Calls come from the whole dose curve; as a rule, active = well fitted cell-killing curve with a large enough effect; inconclusive = small, poorly fitted or top-dose-only effect, or effect the other way; inactive = no such curve, though single readings can be large or run the other way.

Legend:
[1] = Quantitative High-Throughput drug screen in 47 multiple myeloma cell lines against the NCATS MIPE library collection: OCIMY7_PLB cell viability assay (AID 1918987); details: OCI-MY7 myeloma viability, CellTiter-Glo ATP, 48 h; viability (% of DMSO): at 45.8 µM (top of the series); note: nearly all actives have a fitted effect of over 65% in size
In short: (§1)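 Viability after 48 h drug exposure was measured as ATP-dependent luminescence. Cells, 500 per well, sat at 37 °C under 5% CO2; DMSO wells set 100%, media-only wells 0%.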

[2] = Quantitative High-Throughput drug screen in 47 multiple myeloma cell lines against the NCATS MIPE library collection: OCIMY5_PLB cell viability assay (AID 1918988); note: nearly all actives have a fitted effect of over 65% in size
In short: as §1

[3] = Quantitative High-Throughput drug screen in 47 multiple myeloma cell lines against the NCATS MIPE library collection: SKMM1_PLB cell viability assay (AID 1919863); details: SKMM1 myeloma viability, CellTiter-Glo ATP, 48 h; viability: stronger effect = lower value; note: nearly all actives have a fitted effect of over 35% in size
In short: as §1

[4] = Quantitative High-Throughput drug screen in 47 multiple myeloma cell lines against the NCATS MIPE library collection: U266_ATCC cell viability assay (AID 1919864); note: nearly all actives have a fitted effect of over 35% in size
In short: as §1

[5] = Quantitative High-Throughput drug screen in 47 multiple myeloma cell lines against the NCATS MIPE library collection: XG6_PLB cell viability assay (AID 1919865); note: nearly all actives have a fitted effect of over 40% in size
In short: as §1

[6] = Quantitative High-Throughput drug screen in 47 multiple myeloma cell lines against the NCATS MIPE library collection: PE2_PLB cell viability assay (AID 1919869); note: nearly all actives have a fitted effect of over 35% in size
In short: as §1

[7] = Quantitative High-Throughput drug screen in 47 multiple myeloma cell lines against the NCATS MIPE library collection: RPMI8226_ATCC cell viability assay (AID 1919871); note: nearly all actives have a fitted effect of over 30% in size
In short: as §1

[8] = Quantitative High-Throughput drug screen in 47 multiple myeloma cell lines against the NCATS MIPE library collection: OPM2_DSMZ cell viability assay (AID 1919872); note: nearly all actives have a fitted effect of over 30% in size
In short: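 Approved and investigational drugs from MIPE 4.0 were added by pin tool to 500 cells per well. After 48 hours at 37C, ATP-based CellTiter-Glo luminescence indicated remaining viability.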

[9] = Quantitative High-Throughput drug screen in 47 multiple myeloma cell lines against the NCATS MIPE library collection: KMS11_JCRBsus cell viability assay (AID 1919873); note: nearly all actives have a fitted effect of over 50% in size
In short: as §1

[10] = Quantitative High-Throughput drug screen in 47 multiple myeloma cell lines against the NCATS MIPE library collection: KMS28BM_JCRB cell viability assay (AID 1919874); note: nearly all actives have a fitted effect of over 35% in size
In short: as §1

[11] = Quantitative High-Throughput drug screen in 47 multiple myeloma cell lines against the NCATS MIPE library collection: OPM1_PLB cell viability assay (AID 1918989); note: nearly all actives have a fitted effect of over 40% in size
In short: as §1

[12] = Quantitative High-Throughput drug screen in 47 multiple myeloma cell lines against the NCATS MIPE library collection: XG1_PLB cell viability assay (AID 1919866); note: nearly all actives have a fitted effect of over 35% in size
In short: as §1

[13] = Quantitative High-Throughput drug screen in 47 multiple myeloma cell lines against the NCATS MIPE library collection: VP6_DJ cell viability assay (AID 1919867); note: nearly all actives have a fitted effect of over 40% in size
In short: as §1

[14] = Quantitative High-Throughput drug screen in 47 multiple myeloma cell lines against the NCATS MIPE library collection: UTMC2_PLB cell viability assay (AID 1919868); details: CellTiter-Glo ATP luminescence, 48 h; viability (% of DMSO control): at 45.8 µM (top of the series); note: nearly all actives have a fitted effect of over 55% in size
In short: as §1

[15] = Quantitative High-Throughput drug screen in 47 multiple myeloma cell lines against the NCATS MIPE library collection: PCM6_Riken cell viability assay (AID 1919870); note: nearly all actives have a fitted effect of over 30% in size
In short: as §1
Potency is the fitted concentration of half-maximal effect.

Structure (SMILES)	Potency [1]	Potency [2]	Potency [3]	Potency [4]	Potency [5]	Potency [6]	Potency [7]	Potency [8]	Potency [9]	Potency [10]	Potency [11]	Potency [12]	Potency [13]	Potency [14]	Potency [15]
O=c1[nH]c(=O)n([C@H]2C[C@@H](O)[C@@H](CO)O2)cc1C(F)(F)F	7.43 µM (active)	14.8 µM (active)	5.9 µM (active)	inactive	1.87 µM (active)	10.5 µM (active)	3.72 µM (active)	inactive	6.62 µM (active)	9.35 µM (active)					
OC(c1cc(C(F)(F)F)nc2c(C(F)(F)F)cccc12)C1CCCCN1 (centres undefined)		14.8 µM (active)	23.5 µM (active)	26.4 µM (active)	26.4 µM (active)	23.5 µM (active)		23.5 µM (active)	11.8 µM (active)		18.7 µM (active)	14.8 µM (active)	14.8 µM (active)	20.9 µM (active)	
CC(C)C[C@H](NC(=O)c1cc2ccccc2s1)C(=O)N1CCN(C(=O)[C@H](CO)NS(=O)(=O)c2ccc(Cl)cc2Cl)CC1		20.9 µM (active)		23.5 µM (active)		23.5 µM (active)					20.9 µM (active)		18.7 µM (active)		
Cc1nn(Cc2ccccc2Cl)c(C)c1CN(C)CC(O)COc1ccc(Cl)cc1 (centres undefined)		10.5 µM (active)	3.32 µM (active)	18.7 µM (active)	20.9 µM (active)		20.9 µM (active)	inactive	23.5 µM (active)	33.2 µM (active)	20.9 µM (active)	20.9 µM (active)		20.9 µM (active)	18.7 µM (active)
O=C(Nc1cccc(C(F)(F)F)c1)Nc1cc(S(=O)(=O)NC2CC2)ccc1-c1ccsc1	18.7 µM (active)				23.5 µM (active)	26.4 µM (active)	13.2 µM (active)	3.72 µM (active)		20.9 µM (active)	26.4 µM (active)			18.7 µM (active)	
Cc1cnc(CNC(=O)c2c(=O)c3ccc(N4CCCN(C)CC4)nc3n3c2sc2ccccc23)cn1		10.2 µM (active)	5.75 µM (active)	1.82 µM (active)	5.12 µM (active)	inactive	8.12 µM (active)		inactive		inactive	inactive			
O=S(=O)(O)c1ccc2cc(N=Nc3cc(S(=O)(=O)O)c4cccnc4c3O)ccc2c1		9.35 µM (active)	18.7 µM (active)	13.2 µM (active)		3.32 µM (active)	16.6 µM (active)	inactive		1.87 µM (active)		5.9 µM (active)	16.6 µM (active)		
CN(C)CC[C@H](CSc1ccccc1)Nc1ccc(S(=O)(=O)NC(=O)c2ccc(N3CCN(Cc4ccccc4-c4ccc(Cl)cc4)CC3)cc2)cc1[N+](=O)[O-]		0.0469 µM (active)	18.7 µM (active)	14.8 µM (active)	3.72 µM (active)	1.48 µM (active)	4.18 µM (active)	16.6 µM (active)			10.5 µM (active)			1.18 µM (active)	0.0526 µM (active)
COc1cc(Cl)cn2c(-c3cccc(NC4CNC4)n3)cnc12		13.2 µM (active)	9.35 µM (active)		2.96 µM (active)		inactive	inactive				11.8 µM (active)		20.9 µM (active)	14.8 µM (active)
COc1nccc(-c2c(-c3ccc(F)cc3)ncn2C2CCNCC2)n1		16.6 µM (active)	9.35 µM (active)	inactive				inactive				14.8 µM (active)	1.18 µM (active)		
CC[C@H](NC(=O)[C@H](C)NC)C(=O)N1C[C@@H](O)C[C@H]1Cc1c(-c2[nH]c3cc(F)ccc3c2C[C@H]2C[C@H](O)CN2C(=O)[C@H](CC)NC(=O)[C@H](C)NC)[nH]c2cc(F)ccc12	1.87 µM (active)				4.18 µM (active)		1.32 µM (active)		inactive	inactive		5.9 µM (active)	3.72 µM (active)		5.9 µM (active)
O=C(O)CCNc1cc(N2CCc3ccccc3CC2)nc(-c2ccccn2)n1		23.5 µM (active)		inactive	inactive	inactive	inactive		inactive		5.26 µM (active)	20.9 µM (active)			
Cc1cccc2c1CC[C@H](CN1CCC(c3c(Cl)cccc3Cl)CC1)C[C@@H]2O		2.64 µM (active)			20.9 µM (active)	20.9 µM (active)	16.6 µM (active)				18.7 µM (active)	20.9 µM (active)			18.7 µM (active)
C#CCN(C)CC1=Cc2ccccc2Oc2ccccc21		20.9 µM (active)			inactive	inactive	inactive	inactive		inactive	inactive	inactive			
COc1cc(Nc2nc3ccccc3nc2NS(=O)(=O)c2ccc(NC(=O)c3ccc(C)c(OC)c3)cc2)cc(OC)c1		4.69 µM (active)	10.5 µM (active)		13.2 µM (active)					inactive		13.2 µM (active)	5.9 µM (active)		2.35 µM (active)
NC(=O)c1ncn([C@@H]2O[C@H](CO)[C@@H](O)[C@@H]2O)n1	inactive				inactive	inactive		inactive	inactive		inactive	inactive			inactive
